Experimental data reported in PubChem BioAssay.

Key:
[1] = target: Tumor necrosis factor receptor superfamily member 10B (Homo sapiens) (UniProt O14763); assay: caspase-8 TRAIL sensitization, hit retest, confirmation, cell-based, NB7+caspase-8, with/without TRAIL, luminescence panel (AID 651596); conditions: NB7 neuroblastoma + caspase-8, TRAIL sensitization, luminescence viability, with TRAIL, mean of runs, at 10 µM, stronger effect = higher value
[2] = as above; conditions: NB7 neuroblastoma + caspase-8, without TRAIL, luminescence viability, without TRAIL, mean of runs, at 10 µM

Sequence of Tumor necrosis factor receptor superfamily member 10B (Homo sapiens) (O14763 whole entry, looked up): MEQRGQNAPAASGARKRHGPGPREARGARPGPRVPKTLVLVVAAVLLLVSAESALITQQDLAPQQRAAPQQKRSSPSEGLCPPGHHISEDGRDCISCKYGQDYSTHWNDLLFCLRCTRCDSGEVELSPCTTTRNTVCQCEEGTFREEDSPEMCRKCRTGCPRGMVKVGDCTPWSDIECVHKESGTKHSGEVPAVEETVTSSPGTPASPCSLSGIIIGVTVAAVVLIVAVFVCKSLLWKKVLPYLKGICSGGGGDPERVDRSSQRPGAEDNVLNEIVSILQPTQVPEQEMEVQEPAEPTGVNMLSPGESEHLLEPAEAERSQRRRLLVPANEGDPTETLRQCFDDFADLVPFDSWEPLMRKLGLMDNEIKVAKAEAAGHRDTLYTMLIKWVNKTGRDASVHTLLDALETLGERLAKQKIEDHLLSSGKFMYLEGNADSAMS

| SMILES | activity [1] [%] | activity [2] [%] |
| --- | --- | --- |
| Cn1c(=O)n(CCc2ccccc2)c(=O)c2c1nc1n2CCCN1CCc1ccccc1 | 21.1 | 24.9 |
| O=C(CSc1nnc(NC(=O)c2ccc(F)cc2)s1)NCc1ccco1 | 64.4 | 62.4 |
| Clc1nc2ccccc2cc1/C=N/Nc1nc2ccccc2[nH]1 | 86.2 | 81.5 |
| COc1ccccc1NC(CC(=O)c1ccccc1)C(=O)OCC(=O)c1ccc(C)c(C)c1 (centres undefined) | 73.5 | 66.2 |
| O=c1c2c3c(sc2nc2n1N=C(c1cccs1)CS2)CCCC3 | 74.5 | 77 |
| CC1(C)Cc2c(sc(NC(=O)COc3cccc4ccccc34)c2C#N)C(C)(C)N1 | 85.3 | 94.1 |
| Cc1ccccc1C(=O)O/N=C(\N)c1cccc([N+](=O)[O-])c1 | 80.9 | 79.9 |
| O=C(Nc1cccc(Oc2ccc(C(=O)O)c(C(=O)O)c2)c1)c1ccc(-c2ccccc2)cc1 | 60.4 | 56 |
| O=C(NN=Cc1ccc2c(c1)CCN2)c1cccs1 | 47.9 | 57.8 |
| O=C(Nc1ccc2c(c1)OCCO2)c1ccc(Cl)cc1 | 66.3 | 69.5 |
| Cc1cccc(C)c1NC(=O)C1CCN(S(C)(=O)=O)CC1 | 0.425 | -3.45 |
| Cc1ccc(NC2=Nc3ccccc3CS2)cc1 | 57.4 | 38 |
| O=C(C[C@H]1C/C=C\C[C@@H](NC(=O)OCC2c3ccccc3-c3ccccc32)C(=O)O[C@@H](c2ccccc2)CNC1=O)N[C@H](CO)Cc1ccccc1 | 64.2 | 43.2 |
| CSc1nc(NCCN(C)C)c2sc3nc(-c4ccco4)c4c(c3c2n1)CCC4 | 80.2 | 98.5 |
| CCc1cc2c(=O)c(-c3cnn(-c4ccccc4)c3)c(C)oc2cc1OCC(=O)Nc1ccc(F)c(F)c1 | 37.2 | 26.4 |
| Cc1ccc2nc(Cl)c(/C=N/Nc3ccc(C(=O)O)cc3)cc2c1 | 90.2 | 86.4 |
| CC(C)(C)C1CCc2sc(C(=O)NNC(=O)CCl)cc2C1 (centres undefined) | 98.8 | 95.6 |
| O=C(N/N=C/C=C/c1ccccc1)c1cc2c(ccc3ccccc32)o1 | 62.1 | 56.4 |
| CS(=O)(=O)c1ccc2nc(NC(=O)c3ccco3)sc2c1 | 61 | 57.8 |
| COc1ccc(-n2cc(C(=O)c3ccccc3O)cn2)cc1 | 39.1 | 29.7 |
| Cc1ccc(-c2nn3c(C)nnc3c3ccccc23)cc1S(=O)(=O)NCc1ccccc1 | 48.2 | 51.6 |

| SMILES | activity [1] [%] | activity [2] [%] |
| --- | --- | --- |
| COc1cc2sc3ccc(-c4ccc(CN5CCOCC5)cc4)cc3c(=O)c2cc1OC | 46.9 | 41.8 |
| COc1ccc(-c2nnc(NC(=O)c3ccco3)s2)cc1 | 55.4 | 60.6 |
| O=C(CCl)N(CCCNC(=O)C(F)(F)F)c1ccc([N+](=O)[O-])cc1 | 98.5 | 98.3 |
| CC(=O)Nc1ccc(C=NNc2nnc(NN=Cc3ccc(NC(C)=O)cc3)c3ccccc23)cc1 | 68.6 | 67.4 |
| CC1(C)N=C(N)N=C(N)N1c1ccccc1 | 83.4 | 87.2 |
| O=c1c2[nH]c3ccc(F)cc3c2ncn1C1CCCCC1 | 59.1 | 49.5 |
| Cc1nc(-c2ccc(NC(=O)c3ccc(Br)o3)cc2)cs1 | 68.5 | 67.5 |
| O=C1C(=Cc2ccc(F)cc2)CCc2ccccc21 | 82.8 | 76.7 |
| COCCn1c(C)cc(C(=O)COC(=O)c2n[nH]c3ccccc23)c1C | 88.7 | 86.9 |
| CCc1ccc(/C=N/NC(=O)c2c[nH]c3ccccc23)s1 | 21.7 | 20.4 |
| CC1CCN(S(=O)(=O)c2ccc3c(c2)C(=NO)c2cc(S(=O)(=O)N4CCC(C)CC4)ccc2-3)CC1 | 98.2 | 99 |
| Cn1c(=O)[nH]c(=O)c2c1nc([N+](=O)[O-])n2Cc1ccccc1 | 60.5 | 96.2 |
| O=C(/C=C/c1cccs1)N1CCc2ccccc21 | 59.8 | 55.5 |
| Cc1ccc(-c2nc(-c3ccccn3)no2)cc1[N+](=O)[O-] | 60.7 | 55 |
| Cc1cc2nc(N3C(=O)CNC3=S)sc2cc1C | 67.8 | 64.7 |
| CN(C)c1cccc(C(=O)N/N=C/c2ccccc2F)c1 | 82.8 | 73.2 |
| CCC(=O)N1CCN(c2ccc(NC(=O)c3cc4ccccc4o3)cc2Cl)CC1 | 79.6 | 54.4 |
| COc1ccc(C(=O)Nc2ccc3[nH]ncc3c2)cc1 | 78.3 | 77.1 |
| CN=c1scc(C)n1/N=C/c1ccc2c(c1)OCO2 | 56.7 | 42.2 |
| Nc1nc(N)c2cc(CNc3ccc(Cl)c(Cl)c3)ccc2n1 | 85.2 | 73.4 |
| CC1(C)N=C(N)N=C(N)N1c1ccc(OCC(=O)N2CCOCC2)c(Cl)c1 | 81.6 | 86 |

| SMILES | activity [1] [%] | activity [2] [%] |
| --- | --- | --- |
| O=Nc1c2cc(-c3ccccc3)[nH]nc-2c2ccccc12 | 78.8 | 78.7 |
| CC(C)(C)c1ccc(O)c(/C=N\O)c1 | 60.4 | 72.9 |
| CC(=O)c1c(C)[nH]c(C(=O)Nc2ccc(C)cn2)c1C | 75.9 | 77.6 |
| CC(C)(C)c1ccc(-c2noc(CCC(=O)Nc3cccnc3)n2)cc1 | 48.3 | 50.9 |
| O=C(N/N=C/c1cccc([N+](=O)[O-])c1)c1ccc2c(c1)OCCO2 | 73.3 | 61.3 |
| CCc1c(C)[nH]c2c(C)cccc2c1=O | 56.4 | 64.3 |
| CCCOc1ccc(-c2nnc(-c3ccco3)o2)cc1 | 53.5 | 50.9 |
| CCCCCN=Cc1c(C)[nH]n(-c2nc3ccccc3s2)c1=O | 95.5 | 95.9 |
| Cc1ccc2nc(-c3ccc(N)cc3)sc2c1 | 83.2 | 81.8 |
| Cc1ccnc(NC(=O)c2ccc(OCC3CCCO3)cc2)c1 (centres undefined) | 94.4 | 93.9 |
| CC(=O)Nc1nc2ccccc2n1CCOc1ccccc1 | 45.6 | 49.5 |
| Cc1onc(-c2c(F)cccc2Cl)c1C(=O)Nc1nc2ccccc2[nH]1 | 31.9 | 30.2 |
| CCOc1ccc(-c2ccc(SCC(=O)NCC3CCCO3)nn2)cc1 (centres undefined) | 41.8 | 32.7 |
| C#CCN(C[C@@H]1[C@@H](OC(=O)NCc2ccccc2F)[C@@H](OC(=O)NCc2ccccc2F)Cn2c(=O)ccc(=O)n21)S(=O)(=O)c1ccc(C)cc1 | 95 | 93.6 |
| c1ccc(-c2ccc(-c3cn4c(n3)CCC4)cc2)cc1 | 62.8 | 67.6 |
| CC(C)(C)NCCC(O)c1cc(C(F)(F)F)nc2c(C(F)(F)F)cccc12 (centres undefined) | 97.5 | 96.7 |
| O=C(OCc1cccc(C(F)(F)F)c1)c1cc(S(=O)(=O)N2CCOCC2)ccc1F | 36.8 | 21 |
| O=c1[nH]c(/C=C/c2ccccc2F)nc2ccccc12 | 86.9 | 86.8 |
| O=[N+]([O-])c1c(Nc2cccc(O)c2)cc(Cl)c2nonc12 | 97 | 99.5 |
| CCN(Cc1ccccc1)S(=O)(=O)c1ccc(C(=O)N(CCCN(C)C)c2nc3cc(C)cc(C)c3s2)cc1 | 23.3 | -11.7 |
